Reference: PubChem BioAssay (NCATS)
Results filed as inconclusive are left out. Activity calls are given as the source filed them. Unless noted, calls come from the whole dose curve; as a rule, active = well fitted curve in either direction with a large enough effect (not every such curve was filed as active); inconclusive = small, poorly fitted or top-dose-only effect, or another doubt; inactive = flat fitted curve, though single readings scatter.

Experiments:
[1] = target: Lysosomal acid glucosylceramidase (Homo sapiens) (UniProt P04062); assay: Glucocerebrosidase-p2 (AID 348; in the data active = potency below about 10 µM; note: potency is the fitted concentration of half-maximal effect); conditions: purified GBA, blue fluorogenic substrate, 40 min
Sequence of Lysosomal acid glucosylceramidase (Homo sapiens) (P04062 whole entry, looked up): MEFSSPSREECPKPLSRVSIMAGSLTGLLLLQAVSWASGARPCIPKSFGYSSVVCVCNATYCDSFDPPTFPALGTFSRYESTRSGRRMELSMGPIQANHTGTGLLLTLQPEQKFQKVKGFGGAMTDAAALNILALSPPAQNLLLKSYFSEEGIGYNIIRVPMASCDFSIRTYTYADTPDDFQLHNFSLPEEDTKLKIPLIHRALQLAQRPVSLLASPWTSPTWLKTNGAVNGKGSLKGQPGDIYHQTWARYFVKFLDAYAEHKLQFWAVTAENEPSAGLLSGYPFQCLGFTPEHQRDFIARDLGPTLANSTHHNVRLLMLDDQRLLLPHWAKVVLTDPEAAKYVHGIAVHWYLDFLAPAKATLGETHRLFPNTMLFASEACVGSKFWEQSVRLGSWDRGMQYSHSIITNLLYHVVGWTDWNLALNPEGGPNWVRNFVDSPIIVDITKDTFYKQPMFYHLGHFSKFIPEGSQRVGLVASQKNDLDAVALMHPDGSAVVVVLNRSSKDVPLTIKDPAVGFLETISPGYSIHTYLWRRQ
Method in brief: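 Normal human glucocerebrosidase (0.2 nM) with blue fluorogenic substrate (80 uM final) in citrate/phosphate pH 5.9 with 10mM sodium taurocholate, 0.01% tween-20; 40 min RT, NaOH/glycine stop; fluorescence Ex 365/Em 440; AC50 from a titration from 0.6 nM upwards.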

[2] = AP1 Signaling Pathway (AID 357); conditions: ME-180 AP-1-bla reporter, EGF-induced, beta-lactamase ratio, 5 h; at 7.69 µM (top of the series) unless noted;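 note: ME-180 reporter cells stimulated with EGF at its EC50 level; % is set by controls: 0 for no effect and ±100 for the full control effect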
Method in brief: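 Cells are seeded overnight, exposed to compound titrations and an EC50 level of EGF for 5 hours at 37 °C, then loaded with CCF4 dye for 2.5 hours. Beta-lactamase activity under the AP-1 element is read as a blue/green ratio.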

[3] = NFAT Signaling Pathway (AID 444); conditions: Jurkat NFAT-bla M1, carbachol, beta-lactamase ratio, 5 h; at 7.69 µM (top of the series) unless noted;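 note: carbachol stimulus at about its EC50 of 1 µM final; % is set by controls: 0 for no effect and ±100 for the full control effect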
Method in brief: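 Read-out: CCF4 FRET ratio (460 nm/530 nm) after 1 h RT dye loading, used for %activity and AC50 from titration series. Cells: Jurkat NFAT-β-lactamase/M1 line, treated with compound plus 1 uM carbachol for 5 h, 37 °C.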

[4] = Stat Signaling Pathway (AID 446); conditions: ME-180 (cervical carcinoma) SIE beta-lactamase reporter, IL-6 stimulated, 5 h; at 7.69 µM (top of the series) unless noted;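 note: ME-180 cervical cancer cells given 40 pM IL-6 alongside compound; SIE-controlled beta-lactamase reporter measured as 460/530 nm FRET emission ratio; % is set by controls: 0 for no effect and ±100 for the full control effect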
Method in brief: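 FRET read-out (405 nm excitation, 460/530 nm emission) of a beta-lactamase reporter under a STAT-inducible element in ME-180 cervical carcinoma cells. Cells with compound receive 40 pM IL-6 for 5 h. Values are normalised to AC90 stimulation and AC90 JAK-inhibitor controls.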

[5] = target: Glucocorticoid receptor (Homo sapiens) (UniProt P04150); assay: GR-EFC Redistribution (AID 451; calls by dose curve; note: potency is the fitted concentration of half-maximal effect); conditions: CHO-K1 GR-EFC translocation, beta-gal luminescence, 2 h
Sequence of Glucocorticoid receptor (Homo sapiens) (P04150 whole entry, looked up, the tested form may be a part): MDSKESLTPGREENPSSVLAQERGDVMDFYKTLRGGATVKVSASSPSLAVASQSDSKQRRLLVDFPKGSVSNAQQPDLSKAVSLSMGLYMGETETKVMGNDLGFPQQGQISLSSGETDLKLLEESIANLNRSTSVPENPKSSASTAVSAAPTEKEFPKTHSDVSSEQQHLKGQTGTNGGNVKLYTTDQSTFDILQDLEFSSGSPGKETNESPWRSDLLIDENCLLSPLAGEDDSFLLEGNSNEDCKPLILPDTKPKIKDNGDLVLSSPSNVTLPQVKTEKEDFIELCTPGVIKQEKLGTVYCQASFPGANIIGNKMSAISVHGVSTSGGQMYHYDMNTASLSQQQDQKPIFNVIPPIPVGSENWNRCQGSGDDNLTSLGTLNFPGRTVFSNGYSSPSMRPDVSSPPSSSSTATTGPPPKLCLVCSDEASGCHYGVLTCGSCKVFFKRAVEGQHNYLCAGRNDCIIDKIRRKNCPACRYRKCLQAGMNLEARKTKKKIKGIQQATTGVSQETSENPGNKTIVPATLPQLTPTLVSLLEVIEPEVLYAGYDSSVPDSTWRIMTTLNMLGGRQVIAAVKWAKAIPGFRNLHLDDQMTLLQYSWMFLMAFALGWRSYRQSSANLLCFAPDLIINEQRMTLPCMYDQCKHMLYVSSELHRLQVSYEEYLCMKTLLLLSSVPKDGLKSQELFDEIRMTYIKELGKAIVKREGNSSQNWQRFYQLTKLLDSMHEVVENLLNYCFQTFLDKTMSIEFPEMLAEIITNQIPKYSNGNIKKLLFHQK
Method in brief: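 Translocation of GR-ED fusion to nuclear EA restores b-gal, read by luminescence after 1 h room-temperature detection. Engineered CHO-K1 biosensor cells, 1,000/well, exposed 2 h at 37 C to titrations up to 46 uM final.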

[6] = target: Mitogen-activated protein kinase 10 (Mus musculus) (UniProt Q61831); assay: JNK3 AlphaScreen Assay (AID 530); conditions: JNK3 lysate, c-Jun phosphorylation; series mostly up to 57.1 µM;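 note: kinase came from lysate of stimulated human HepG2 cells; signal reports phosphorylation of biotinylated GST-cJun 1-79 at Ser73 with 10 µM ATP; % is set by controls: 0 for no effect and ±100 for the full control effect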
Method in brief: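 Kinase buffer: 20 mM Tris-HCl pH 7.6, 10 mM MgCl2, 1 mM DTT, 0.1 mM Na3VO4, 0.01% Tween-20; ATP 10 uM. Substrate biotin-GST-cJun(1-79), enzyme from activated HepG2 lysates. Detection by Ser73 phospho-antibody AlphaScreen.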

[7] = target: 3',5'-cyclic-AMP phosphodiesterase 4B (Homo sapiens) (UniProt Q07343); assay: qHTS Assay for Inhibitors of PDE-IV (AID 607; active = well fitted activation curve with a large enough effect in the main read-out, with a control signal flat, not every such curve was filed as active; note: % of control where 0% means no effect); conditions: HEK293 ACTOne CNG channel cells, membrane potential fluorescence; series mostly up to 22.9 µM
Sequence of 3',5'-cyclic-AMP phosphodiesterase 4B (Homo sapiens) (Q07343 whole entry, looked up): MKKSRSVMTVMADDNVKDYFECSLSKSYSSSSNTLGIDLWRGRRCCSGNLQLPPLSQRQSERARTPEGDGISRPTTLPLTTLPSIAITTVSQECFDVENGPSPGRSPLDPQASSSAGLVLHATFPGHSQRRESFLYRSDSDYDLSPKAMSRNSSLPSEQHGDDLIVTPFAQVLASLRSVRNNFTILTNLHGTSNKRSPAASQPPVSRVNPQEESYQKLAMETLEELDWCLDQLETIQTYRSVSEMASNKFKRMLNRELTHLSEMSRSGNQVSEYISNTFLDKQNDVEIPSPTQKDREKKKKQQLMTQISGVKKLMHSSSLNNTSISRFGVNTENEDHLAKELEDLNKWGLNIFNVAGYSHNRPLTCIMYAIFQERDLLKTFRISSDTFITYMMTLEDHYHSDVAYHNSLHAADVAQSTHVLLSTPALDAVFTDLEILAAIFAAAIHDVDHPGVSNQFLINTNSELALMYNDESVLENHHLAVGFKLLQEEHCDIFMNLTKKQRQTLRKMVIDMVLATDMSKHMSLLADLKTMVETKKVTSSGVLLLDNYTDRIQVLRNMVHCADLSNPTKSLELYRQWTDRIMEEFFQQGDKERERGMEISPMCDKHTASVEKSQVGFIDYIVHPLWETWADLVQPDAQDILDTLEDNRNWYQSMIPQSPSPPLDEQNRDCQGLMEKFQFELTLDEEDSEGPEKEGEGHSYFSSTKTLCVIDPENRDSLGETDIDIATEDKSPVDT
Method in brief: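 Cell-based read-out of cAMP via a modified cyclic nucleotide-gated channel and membrane potential dye (535/590 nm) in HEK293 cells expressing PDE4 endogenously. Compounds tested up to 22.9 uM final; 100 uM RO 20-1724 reference.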

[8] = qHTS Assay for Lipid Storage Modulators (AID 1519; calls by dose curve); conditions: Drosophila S3 cells, BODIPY lipid droplet/cell ratio, laser cytometry, cells loaded with oleic acid; for activity change, negative = inhibition: at 57.5 µM (top of the series)
Method in brief: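 Cells seeded at 5,000 per well were treated with compounds over a concentration series and loaded with oleic acid (400 uM, as added). Lipid droplet fluorescence (488 nm excitation, 500-530 nm channel) was read by laser-scanning cytometry and normalized to 20 uM Triacsin C.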

[9] = Primary qHTS for small molecule stabilizers of the endoplasmic reticulum resident proteome: Secreted ER Calcium Modulated Protein (SERCaMP) assay (AID 1508630; active = well fitted inhibition curve with a large enough effect; note: % is set by controls: 0 for no effect and ±100 for the full control effect); conditions: SH-SY5Y GLuc-SERCaMP (Gaussia luciferase released on ER calcium loss) secretion, thapsigargin, luminescence; series mostly up to 38.4 µM
Method in brief: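 The SH-SY5Y reporter protocol was run at 3 concentrations up to 38.3 uM (primary) or 11 concentrations (follow-up): 16 h compound, 100 nM thapsigargin for 4 h, then extracellular luciferase luminescence.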

[10] = measured here: cell count channel max response
[11] = measured here: lipid channel max response

| SMILES | Potency [1] | activity change, negative = inhibition [2] | activity change, negative = inhibition [3] | activity, negative = inhibition [4] | Potency [5] | Potency [6] | Potency [7] | activity change, negative = inhibition [8] | max response [8, 10] [%] | max response [8, 11] [%] | outcome [9] |
| --- | --- | --- | --- | --- | --- | --- | --- | --- | --- | --- | --- |
| COCC(=O)N1CCC2(CC1)CN(c1ccncc1)C2 | > 11.4 µM (inactive) | -2.96% (inactive) | 2.67% (inactive) | -1.5% (inactive) | > 46 µM (inactive) | inactive | inactive | 2.59% (inactive) | 4.76 | 11.2 | inactive |
| Cn1cccc1C(=O)N1CCC2(CCN(C(=O)Nc3cccc(C#N)c3)CC2)CC1 | > 11.4 µM (inactive) | -16.2% (inactive) | 8.67% (inactive) | -3.46% (inactive) | > 46 µM (inactive) | inactive | inactive | 4.21% (inactive) | 4.21 | 11.6 | inactive |
| COC(=O)N1CCC2(CCN(C(=O)Nc3cccc(C#N)c3)CC2)CC1 | > 11.4 µM (inactive) | -20.7% (inactive) | 4.12% (inactive) | 7.14% (inactive) | > 46 µM (inactive) | inactive | inactive | -0.883% (inactive) | 12.6 | 14 | inactive |
| O=C(Nc1cccc(F)c1)N1CC2(CCN(C(=O)c3ccco3)CC2)C1 | > 11.4 µM (inactive) | -3.07% (inactive) | 4.39% (inactive) | 1.12% (inactive) | > 46 µM (inactive) | inactive | inactive | 5.94% (inactive) | 1.85 | 13.6 | inactive |
| CC(=O)N1CCC[C@@]2(CCN(C(=O)Nc3ccccc3)C2)C1 | > 11.4 µM (inactive) | 10.4% (inactive) | 22.8% (inactive) | -3.7% (inactive) | > 46 µM (inactive) | inactive | inactive | 3.44% (inactive) | -12.3 | -5.99 | inactive |
| Cn1cccc1C(=O)N1CCC[C@@]2(CCN(c3ncccn3)C2)C1 | > 11.4 µM (inactive) | -1.25% (inactive) | -9.56% (inactive) | -1.27% (inactive) | > 46 µM (inactive) | inactive | inactive | 1.1% (inactive) | -6.2 | -1.14 | inactive |
| CC(C)NC(=O)N1CC[C@@]2(CCCN(C(=O)c3ccncc3)C2)C1 | > 11.4 µM (inactive) | -20.1% (inactive) | 16.9% (inactive) | -4.77% (inactive) | > 46 µM (inactive) | inactive | inactive | 0.271% (inactive) | -1.86 | 0.996 | inactive |
| O=S(=O)(c1ccccc1)N1CCC2(CC1)CN(c1ccccc1)C2 | > 11.4 µM (inactive) | 3.38% (inactive) | 8.23% (inactive) | -6.85% (inactive) | > 46 µM (inactive) | inactive | inactive | 4.76% (inactive) | 12.5 | 18.4 | inactive |
| O=C(c1cccc(F)c1)N1CCC[C@@]2(CCN(c3ncccn3)C2)C1 | > 11.4 µM (inactive) | -17.6% (inactive) | 10.1% (inactive) | 1.15% (inactive) | > 46 µM (inactive) | inactive | inactive | 3.33% (inactive) | 7.74 | 15.7 | inactive |
| COCC(=O)N1CCC[C@@]2(CCN(Cc3cc(C(F)(F)F)cc(C(F)(F)F)c3)C2)C1 | > 11.4 µM (inactive) | 3.75% (inactive) | 6.67% (inactive) | 9.45% (inactive) | > 46 µM (inactive) | inactive | inactive | 5.27% (inactive) | 7.6 | 16.2 | inactive |
| COc1ccc(NC(=O)N2CC3(CCN(C(=O)c4cc(C(F)(F)F)cc(C(F)(F)F)c4)CC3)C2)cc1 | > 11.4 µM (inactive) | -15.1% (inactive) | 16% (inactive) | -20.2% (inactive) | > 46 µM (inactive) | inactive | inactive | 2.01% (inactive) | 12.2 | 18.4 | inactive |
| Cc1noc(C)c1C(=O)N1CCC2(CC1)CCN(c1ncccn1)CC2 | > 11.4 µM (inactive) | 16.2% (inactive) | 5.74% (inactive) | 3.32% (inactive) | > 46 µM (inactive) | inactive | inactive | 5.54% (inactive) | 6.46 | 13.5 | inactive |
| COc1ccc(NC(=O)N2CC[C@@]3(CCCN(C(C)=O)C3)C2)cc1 | > 11.4 µM (inactive) | -3.83% (inactive) | 13.8% (inactive) | 6.12% (inactive) | > 46 µM (inactive) | inactive | inactive | 5.28% (inactive) | 4.36 | 12 | inactive |
| CC(C)NC(=O)N1CC2(CCN(C(=O)c3cccn3C)CC2)C1 | > 11.4 µM (inactive) | -10.8% (inactive) | -17.2% (inactive) | 4.27% (inactive) | > 46 µM (inactive) | inactive | inactive | 2.27% (inactive) | 10.2 | 15.6 | inactive |
| N#Cc1ccc(CN2CC[C@@]3(CCCN(C(=O)c4cnccn4)C3)C2)cc1 | > 11.4 µM (inactive) | -8.73% (inactive) | 1.72% (inactive) | 4.34% (inactive) | > 46 µM (inactive) | inactive | inactive | 2.06% (inactive) | 12.2 | 18.2 | inactive |
